# Measured values published in PubChem BioAssay AID652040 (Broad Institute, 2013).
# Measured potencies and affinities stand elsewhere. Activity calls are given as the source filed them.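 Rule for the calls: active = falling luciferase signal whose fitted half-maximal concentration is at most twice the top tested dose; inconclusive = flat inhibition between 30 and 70% or a poor curve fit; inactive = the rest.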
# Experiment: off-target signal loss in HeLa-CEM21 co-culture – HeLa F-luc CTL cells, cherry-picked, counter-screen for HIV-1 Env fusion inhibitor project, dose response (AID 652040);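 note: more negative values mean stronger loss of luciferase signal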
# Details: HeLa-F-luc CTL cells with CEM21, firefly luciferase counterscreen; series mostly up to 35 µM
row,Compound,outcome
1,CCN(c1nc(N)c(C(=O)N=C(N)N)nc1Cl)C(C)C,inactive
2,C[C@@H]1CN([C@H](C)CO)S(=O)(=O)c2ccc(C#Cc3cccc(F)c3)cc2O[C@@H]1CN(C)C(=O)CN1CCOCC1,inactive
3,CCNc1ncnc2c1cnn2C1CCCO1 (stereo not given),inactive
4,O=C(CN1CCN(Cc2ccc(Cl)cc2)C1=O)NCCCN1CCN(c2ccc(F)cc2)CC1,inactive
5,C[C@H]1NC(=O)[C@@]2(C)[C@H](c3ccccc3)[C@H]3COc4ccccc4[C@@H]3N2C1=O,inactive
6,O=C(NNS(=O)(=O)c1ccc(F)cc1F)C1Cc2c(ccc3ccccc23)O1 (stereo not given),inactive
7,COc1ccc(N2CCn3c2nc2c3c(=O)n(CCCc3ccccc3)c(=O)n2C)c(OC)c1,inactive
8,CC(NNC(=S)N1CCCCCC1)c1ccc2ccccc2n1 (stereo not given),inactive
9,COCCCNC(=O)c1sc2ncnc(N3CCc4ccccc4C3)c2c1C,inactive
10,O=C(Nc1ccc(N2CCN(C(=O)c3ccc(Cl)cc3)CC2)cc1)c1ccc2c(c1)OCCO2,inactive
11,Cc1ccc(NS(=O)(=O)c2cc(C(=O)N(C)C3CCN(C)CC3)ccc2Cl)cc1Cl,inactive
12,COc1ccc(S(=O)(=O)N2CCCCC2)cc1NC(=O)CCCOc1ccc(C)cc1,inactive
13,COc1ccc(NC(=O)CN2CCC(C(N)=O)(N3CCCCC3)CC2)cc1,inactive
14,COc1ccc2[nH]c3c(N4CCC(O)(c5cccc(C(F)(F)F)c5)CC4)ncnc3c2c1,inactive
15,O=C(NCCCc1nc2ccccc2[nH]1)c1ccco1,inactive
16,CCC12CN(S(=O)(=O)c3ccc(C)cc3)CC(CC)(CN(S(=O)(=O)c3ccc(C)cc3)C1)C2=O,inactive
17,CCN(CCn1cccn1)C(=O)CC1C(=O)NCCN1CCc1ccccc1 (stereo not given),inactive
18,Oc1ccc(C=NNc2ccccn2)c(O)c1,inactive
19,CC(C)(C)OC(=O)N1CCc2onc(-c3ccc(Br)cc3)c2C1=O,inactive
20,Clc1ccc2c(c1)C1=C(C(c3ccncc3)O2)C(c2ccc(Br)cc2)n2ncnc2N1 (stereo not given),inactive

row,Compound,outcome
1,C=C(C)CN(CC)c1nc(N)c2c(N)nc3c(c2c1C#N)CC(=O)N3C12CC3CC(CC(C3)C1)C2,inactive
2,N#Cc1ccc(CSc2nnc(COc3ccccc3)n2-c2ccccc2)cc1,inactive
3,COc1ccc(NS(=O)(=O)c2cccc(C(=O)NNC(=O)CNC(=O)c3ccc(C)cc3)c2)cc1,inactive
4,COc1ccc(C)cc1NC(=O)CCNS(=O)(=O)c1ccc2c(c1)CC(C)N2C(C)=O (stereo not given),inactive
5,O=C(c1ccccc1)N1CCC(c2nc(-c3ccc(S(=O)(=O)NCC4CCCO4)cc3)no2)CC1 (stereo not given),inactive
6,COc1ccc2c(c1)[nH]c1c(N3CCN(Cc4ccc5c(c4)OCO5)CC3)ncnc12,inactive
7,CC(C)OCCCn1c(=S)[nH]c2ccc(N3CCOCC3)cc2c1=O,inactive
8,CCCCNC(=O)C[C@H]1C[C@@]2(C(=O)OC)C(=C[C@H](C(C)(C)C)O[C@@H]2C)N(Cc2ccc3c(c2)OCO3)C1=O,inactive
9,CCOc1ccc(NC2c3ccccc3C(=O)N2Cc2ccco2)cc1 (stereo not given),inactive
10,CSc1ccc(CN(C)C(=O)c2cccc(S(=O)(=O)N3CCN(Cc4ccccc4)CC3)c2)cc1,inactive
11,O=C(N/N=C/c1ccc(-n2ccnc2)cc1)c1cccs1,inactive
12,Cc1[nH]c2ccccc2c1/C=N\NC(=O)c1ccccc1Cl,inactive
13,CCNC1CCC(Nc2ccnc3cc(Cl)ccc23)CC1 (stereo not given),inactive
14,COc1ccccc1-c1c(-c2ccc(O)cc2O)n[nH]c1C(F)(F)F,inactive
15,c1csc(-c2csc3ncnc(NCCCN4CCOCC4)c23)c1,inactive
16,COc1cc(-c2cc(OC)c(O)c(OC)c2)cc(OC)c1O,inactive
17,O=C(CC1C(=O)NCCN1Cc1cccc(F)c1)NC1CCCCC1 (stereo not given),inactive
18,CCCCCn1c(C(C)NC(=O)CCC)nc2ccccc21 (stereo not given),inactive
19,O=C(Nc1ccc(Cl)cc1)C1CCCN(C2=NS(=O)(=O)c3ccccc32)C1 (stereo not given),inactive
20,CC(=O)Nc1ccc(C(=O)OCC(=O)NC(=O)NCc2ccccc2)cc1,inactive
